Data as given in PubChem BioAssay (NCATS).
Inconclusive results are not listed. A call without a number means that no potency is given here. Active and inactive are the calls of the source. The call rests on the fitted dose curve; in most records, active means well fitted inhibition curve with a large enough effect; inconclusive means small, poorly fitted or top-dose-only effect; inactive means no such curve, though single readings can be large or run the other way.

Tests used:
[1] = Primary qHTS for small molecule stabilizers of the endoplasmic reticulum resident proteome: Secreted ER Calcium Modulated Protein (SERCaMP) assay (AID 1508630); conditions: SH-SY5Y GLuc-SERCaMP (Gaussia luciferase released on ER calcium loss) secretion, thapsigargin, luminescence; series mostly up to 38.4 µM
Procedure, shortened: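 The SH-SY5Y reporter protocol was run at 3 concentrations up to 38.3 uM (primary) or 11 concentrations (follow-up): 16 h compound, 100 nM thapsigargin for 4 h, then extracellular luciferase luminescence.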

Papain (Carica papaya) = Papain (Carica papaya) (UniProt P00784); assay: Primary qHTS assay for inhibitors of the protease papain (AID 1645873); conditions: papain Z-FR-AMC cleavage, AMC fluorescence; series mostly up to 49.8 µM;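 further: papain turnover of Z-FR-AMC read as the AMC fluorescence gain over 10 min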
Sequence of Papain (Carica papaya) (P00784 whole entry, looked up): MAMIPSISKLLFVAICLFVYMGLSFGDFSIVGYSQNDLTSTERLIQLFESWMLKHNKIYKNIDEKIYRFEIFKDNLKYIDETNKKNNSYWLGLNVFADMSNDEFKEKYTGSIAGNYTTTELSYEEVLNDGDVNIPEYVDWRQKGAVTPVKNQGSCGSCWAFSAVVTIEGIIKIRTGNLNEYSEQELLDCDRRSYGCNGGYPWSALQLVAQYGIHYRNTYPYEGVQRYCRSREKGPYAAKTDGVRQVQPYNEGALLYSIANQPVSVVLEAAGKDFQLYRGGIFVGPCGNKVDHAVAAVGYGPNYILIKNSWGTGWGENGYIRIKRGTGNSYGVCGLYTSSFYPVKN

Structure (SMILES) | Potency [1] | Potency (Papain (Carica papaya))
OC[C@H]1O[C@@H](n2cnc3c(NC4CCCCC4)ncnc32)[C@H](O)[C@@H]1O | inactive | inactive
COc1ccc(NC(=O)/C=C/c2ccc(Cl)cc2)cc1 | inactive | inactive
c1ccc(-c2ccccn2)nc1 | inactive | inactive
